{"source": "PubChem BioAssay AID720551", "about": "(National Center for Advancing Translational Sciences (NCATS), 2013)", "note": "Among all 340,000 compounds or so, about 1,300 (0.38%) were called active. Shown is part of a subset that was picked to be rich in actives. Values without a mark were called inactive.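 The calls were made as follows: active = maximum activity change below -70%; inconclusive = maximum activity change between -70% and -50%; inactive = maximum activity change above -50%.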"}
{"biological_target": "Voltage-gated inwardly rectifying potassium channel KCNH2 (Homo sapiens) (UniProt Q12809)", "sequence (Q12809 whole entry, looked up)": "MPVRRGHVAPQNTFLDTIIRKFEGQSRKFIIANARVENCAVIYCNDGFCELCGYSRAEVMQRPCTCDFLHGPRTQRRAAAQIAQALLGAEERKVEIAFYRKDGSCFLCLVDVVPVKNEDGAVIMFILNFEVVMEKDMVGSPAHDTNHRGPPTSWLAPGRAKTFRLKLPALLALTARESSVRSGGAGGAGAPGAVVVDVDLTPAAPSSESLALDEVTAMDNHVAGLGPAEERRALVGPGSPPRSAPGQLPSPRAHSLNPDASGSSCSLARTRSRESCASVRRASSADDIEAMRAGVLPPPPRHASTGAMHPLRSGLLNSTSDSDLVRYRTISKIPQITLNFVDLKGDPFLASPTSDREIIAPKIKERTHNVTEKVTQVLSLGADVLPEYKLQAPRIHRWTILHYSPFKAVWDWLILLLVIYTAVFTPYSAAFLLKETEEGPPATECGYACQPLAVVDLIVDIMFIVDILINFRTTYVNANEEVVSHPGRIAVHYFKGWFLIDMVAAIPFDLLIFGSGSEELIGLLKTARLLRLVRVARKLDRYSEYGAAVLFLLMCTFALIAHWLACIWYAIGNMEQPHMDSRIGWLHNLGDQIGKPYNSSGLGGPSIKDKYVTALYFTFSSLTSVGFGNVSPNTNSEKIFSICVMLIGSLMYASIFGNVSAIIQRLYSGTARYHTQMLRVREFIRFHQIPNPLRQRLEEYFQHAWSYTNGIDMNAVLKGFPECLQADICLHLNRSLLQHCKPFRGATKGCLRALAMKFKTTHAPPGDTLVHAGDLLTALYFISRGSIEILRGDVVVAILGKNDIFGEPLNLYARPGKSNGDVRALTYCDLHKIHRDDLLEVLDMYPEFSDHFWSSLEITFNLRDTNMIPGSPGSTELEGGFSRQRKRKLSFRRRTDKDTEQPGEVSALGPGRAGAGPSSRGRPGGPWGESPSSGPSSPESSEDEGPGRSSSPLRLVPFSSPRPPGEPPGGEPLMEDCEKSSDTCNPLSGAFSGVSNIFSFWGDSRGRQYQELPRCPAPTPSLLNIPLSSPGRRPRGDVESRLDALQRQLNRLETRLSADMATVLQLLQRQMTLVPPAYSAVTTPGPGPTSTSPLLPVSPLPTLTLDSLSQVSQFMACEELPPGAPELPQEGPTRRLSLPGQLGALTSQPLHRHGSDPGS", "assay": "qHTS for Inhibitors of KCHN2 3.1: Wildtype qHTS; also: % is scaled to controls: 0 for no effect and ±100 for the full control effect", "details": "U2OS, BacMam KCNH2, thallium flux FluxOr; at 1.84 µM; stronger effect = lower value", "description": "Many antipsychotic drugs that inhibit the neurotransmitter dopamine also bind to hERG1 channel which might help explain their antipsychotic activity but also produces cardiac side effects. The discovery of the novel KCNH2 3.1 isoform offers a potential new target for the development of antipsychotic drugs without cardiac side effects. This proposal will use a high throughput thallium flux assay developed for KCNH2 to screen compounds that modulate the activity of KCNH2 3.1. The wild type KCNH2 channel will also be screened in parallel to help define the selective modulators of this KCNH2 3.1 potassium channel. The resulting compounds will be validated in electrophysiology experiments. The availability of animal models will allow future testing in vivo for effects on memory and other aspects of animal physiology linked with psychosis. NIH Chemical Genomics Center [NCGC] NIH Molecular Libraries Probe Centers Network [MLPCN] MLPCN Grant: MH096539 Assay Submitter (PI): James Barrow, Johns Hopkins University, Lieber Institute for Brain Development\nU2OS cells were resuspended in cell media containing 10% fetal calf serum (FCS) at a concentration of 2 million cells / mL. The solution was treated with the Wild-type virus at 2.03 x 10^8 / mL and allowed to incubate at room temperature in the dark. After 4 hours of incubation, DMEM + 10% fetal bovine serum (FBS) was added to the cell solution. Three microliter was then dispensed into a 1536 tissue culture treated black assay plates which were incubated overnight at 37 C. Two microliter of loading buffer (HBSS + HEPES + Red40 dye quencher + FluxOr dye) was added and the assay plates were incubated for 45 min at room temperature in the dark. […] A stimulation buffer was added to the plate and the second kinetic read (2 min) was obtained. The rate constant was calculated from the kinetic reads and normalized to the positive and negative DMSO controls."}
{"molecule": "O=S(=O)(NCCCN1CCOCC1)c1ccc(F)c(Cl)c1", "activity change": "4.11%"}
{"molecule": "Cc1nc2ccccc2n1CC(O)c1ccccc1", "note": "(stereo not given)", "activity change": "-1.47%"}
{"molecule": "O=C(c1ccc(Cl)cc1)c1ccc(OCC(O)CN2CCCCC2)cc1", "note": "(stereo not given)", "activity change": "42.5%"}
{"molecule": "CC(C)CC(=O)NC(=S)Nc1cc(C(=O)O)ccc1Cl", "activity change": "-19.3%"}
{"molecule": "O=C(c1ccc(Cl)c([N+](=O)[O-])c1)N1CCN(c2ccccc2)CC1", "activity change": "9.59%"}
{"molecule": "O=C(CN1CCN(C/C=C/c2ccccc2)CC1)Nc1ccc(F)cc1F", "activity change": "-155% (active)"}
{"molecule": "Cc1cc(C)c[n+](-c2nc3ccccc3nc2[N-]S(=O)(=O)c2cccs2)c1", "activity change": "-111% (active)"}
{"molecule": "Clc1ccc(COn2c(-c3ccc(Cl)cc3Cl)nc3ncccc32)cc1", "activity change": "1.98%"}
{"molecule": "CNC(=O)NC(=O)C(C)N1CCN(C/C=C/c2ccccc2)CC1", "note": "(stereo not given)", "activity change": "16.2%"}
{"molecule": "CCC(=O)N1CCN(c2ccccc2NC(=O)COc2cccc(C)c2C)CC1", "activity change": "-214% (active)"}
{"molecule": "COc1ccc(-c2ccc3[nH]c4c(c3c2)CCN2C[C@H]3[C@H](C)ON(C)[C@H]3C[C@@H]42)cc1", "activity change": "-1.03%"}
{"molecule": "CC1(C)Cc2cccc(OCC(=O)Nc3nccs3)c2O1", "activity change": "-0.616%"}
{"molecule": "C[C@H]1CN(c2ccc(Br)cc2)C(=O)[C@@H]1CC(=O)Nc1ccc(Br)cc1", "activity change": "1.02%"}
{"molecule": "O=C(Nc1cccc(C(=O)O)c1)/C(=C\\c1ccccc1)NC(=O)c1ccc(Br)o1", "activity change": "9.44%"}
{"molecule": "COc1ccc(CN2C[C@H]3CON(C)[C@H]3C[C@H]2c2ccc(-c3cccc(F)c3)cc2)cc1", "activity change": "-20.5%"}
{"molecule": "Cc1ccc(NC(=O)COC(=O)CN2CCSC2=O)cc1F", "activity change": "-2.67%"}
{"molecule": "COC(=O)N(C)C[C@@H]1OCc2cnnn2CCCC(=O)N([C@@H](C)CO)C[C@@H]1C", "activity change": "1.19%"}
{"molecule": "COc1ccc(C(=O)Nc2sc(C)c(C)c2CN2CCOCC2)cc1", "activity change": "-3.94%"}
{"molecule": "COc1ccc(C(=O)NC2CC2)cc1OC1CCN(Cc2ccc(SC)cc2)CC1", "activity change": "-117% (active)"}
{"molecule": "Cc1ccccc1C#CC1=CC(=O)CC(C)(C)C1", "activity change": "11%"}
{"molecule": "O=C(c1ccccc1)c1cc(-c2ccccn2)c(N2CCOCC2)s1", "activity change": "-186% (active)"}
{"molecule": "Cc1ccc(C(=O)C(C)OC(=O)Cc2n[nH]c(=O)c3ccccc23)cc1C", "note": "(stereo not given)", "activity change": "5.46%"}
{"molecule": "CC(=O)c1ccc(OCC(=O)N(C)C2CCS(=O)(=O)C2)cc1", "note": "(stereo not given)", "activity change": "-11.1%"}
{"molecule": "COc1ccc(-c2ccc(CN3C(C(C)C)C(=O)N(Cc4cn(CC5CCCCC5)nn4)CCS3(=O)=O)cc2)cn1", "note": "(stereo not given)", "activity change": "6.66%"}
{"molecule": "C[C@@H]1Cn2cnc(C(=O)Nc3ccc(CNC(=O)OC(C)(C)C)cc3)c2C(=O)N1", "activity change": "1.51%"}
{"molecule": "Clc1ccc(-c2cc(-c3ccccn3)on2)c(Cl)c1", "activity change": "-93.1% (active)"}
{"molecule": "COc1ccc(CCNC(=O)CN2C(=O)CCSc3ccccc32)c(OC)c1", "activity change": "-169% (active)"}
{"molecule": "CCCCN1C(=O)C(CC(=O)NCc2cccs2)CC(C(=O)N2CCOCC2)=C1C", "note": "(stereo not given)", "activity change": "-2.88%"}
{"molecule": "C[C@H](CO)N1C[C@H](C)[C@@H](CN(C)C(=O)c2cnccn2)Oc2ncc(Br)cc2C1=O", "activity change": "-7.83%"}
{"molecule": "COc1ccc(C(=O)NC2CC2)cc1OC1CCN(C/C=C/c2ccccc2)CC1", "activity change": "-83.5% (active)"}
{"molecule": "CSc1ncnc2c1ncn2CCCNCc1cccs1", "activity change": "6.63%"}
{"molecule": "CC(=O)Nc1ccc(SCC(=O)NC(=O)c2ccc(Cl)cc2)cc1", "activity change": "1.87%"}
{"molecule": "COc1ccc(NC(=O)CN(C)C(=O)c2cc(C)oc2C)cc1", "activity change": "-15.3%"}
{"molecule": "O=C(CN1C(=O)NC2(CCc3ccccc32)C1=O)NC1CCCCC1", "note": "(stereo not given)", "activity change": "12.5%"}
{"molecule": "O=C(OCc1ccccc1)N1CCC2CC1c1cc(N3CCN(S(=O)(=O)c4cc(Cl)cc(Cl)c4)CC3)ccc12", "note": "(stereo not given)", "activity change": "3.43%"}
{"molecule": "Cc1ccc(C(=O)N[C@H](C(=O)N2CCN(c3ncccn3)CC2)C(C)C)cc1", "activity change": "1.07%"}
{"molecule": "Cc1nnc(SC(C)C(=O)c2c[nH]c3ccccc23)n1C1CC1", "note": "(stereo not given)", "activity change": "-2.83%"}
{"molecule": "O=C(COC(=O)c1ccc(F)cc1)Nc1ccc2c(c1)OCO2", "activity change": "-0.371%"}
{"molecule": "Cc1cc(C)c2nc(N(CCN(C)C)C(=O)/C=C/c3cccs3)sc2c1", "activity change": "-136% (active)"}
{"molecule": "Cc1ccc(-c2ccc(C3=CC(=O)CC(C)(C)C3=O)cc2)cc1", "activity change": "-2.66%"}
{"molecule": "CC1CN(C(=O)CCC(=O)NCCCN2CCC(Cc3ccccc3)CC2)c2cc(Cl)ccc2O1", "note": "(stereo not given)", "activity change": "-88.2% (active)"}
{"molecule": "O=C(NCc1nnnn1-c1ccc(Cl)cc1)c1ccc([N+](=O)[O-])o1", "activity change": "7.93%"}
{"molecule": "CC(C)CC1C(=O)N(Cc2cn(Cc3ccco3)nn2)CCS(=O)(=O)N1Cc1ccc(-c2ccc(Cl)c(Cl)c2)cc1", "note": "(stereo not given)", "activity change": "-32.9%"}
{"molecule": "C[C@H]1CCC(=O)N([C@H](CSc2ccccc2)Cc2ccccc2)CC1", "activity change": "9.67%"}
{"molecule": "c1ccc(C2c3[nH]c4ccccc4c3CCN2Cc2cccn2-c2cccnc2)nc1", "note": "(stereo not given)", "activity change": "5.67%"}
{"molecule": "COc1ccc(NC(=O)N(C)C[C@@H]2OCc3cn(nn3)CCCC(=O)N([C@H](C)CO)C[C@H]2C)c(OC)c1", "activity change": "3.91%"}
{"molecule": "CCCn1nnc(NC(=O)COc2ccc(CC)cc2)n1", "activity change": "4.88%"}
{"molecule": "CCOc1ccccc1NC(=S)N1CCN(c2cccc(C)c2C)CC1", "activity change": "-2.86%"}
{"molecule": "Cc1ccc([C@H]2C[C@H](O)[C@@H](n3cc(COC(=O)c4ccccc4)nn3)CN2C(=O)C2CCCCC2)cc1", "activity change": "-0.947%"}
{"molecule": "Cc1ccc(C=O)c([B-](F)(F)F)c1", "activity change": "-18.6%"}
{"molecule": "COc1ccc(-n2c(-c3ccc(Cl)cc3)n[nH]c2=S)c(OC)c1", "activity change": "-22.5%"}
{"molecule": "CCOC(=O)C1CCCN(Cc2nc(N)nc(Nc3ccc(C)cc3)n2)C1", "note": "(stereo not given)", "activity change": "27.8%"}
{"molecule": "O=C(CCCN1CCc2[nH]c3ccc(F)cc3c2C1)c1ccc(F)cc1", "activity change": "-94.7% (active)"}
{"molecule": "Cc1ccc([C@H]2N[C@]3(CCCN(CC4CCCCC4)C3=O)[C@H]3C(=O)N(Cc4ccccc4)C(=O)[C@@H]23)cc1", "activity change": "2.25%"}
{"molecule": "Cc1nn(-c2ccccc2)c2c1C(=O)NC(=O)C(C)(C)C2", "activity change": "-0.0713%"}
{"molecule": "COc1cc2[nH]c(=O)n(Cc3ccc(C(=O)NC4CCN(Cc5ccccc5)CC4)cc3)c(=O)c2cc1OC", "activity change": "-9.69%"}
{"molecule": "COc1ccc(S(=O)(=O)N2CCN(CC(=O)N3CCNC3=O)CC2)cc1OC", "activity change": "-3.77%"}
{"molecule": "CC(C)N=C1CCCC1C(=S)SSC(=S)C1CCCC1=NC(C)C", "note": "(stereo not given)", "activity change": "-26.8%"}
{"molecule": "COc1cc(C)c(CN2CCN(C(=O)CCC(=O)c3ccc(C)s3)CC2)cc1OC", "activity change": "1.74%"}
{"molecule": "O=C(/C=C/c1ccc(Cl)cc1)N1CCN(c2ccccc2[N+](=O)[O-])CC1", "activity change": "-71.4% (active)"}
